{"source": "PubChem BioAssay (Tox21)", "note": "Results filed as inconclusive are left out. A number with no mark means an inactive call. Calls of active or inactive are those of the source. The call rests on the fitted dose curve; in most records, active means well fitted inhibition curve with a large enough effect in the repeat runs; inconclusive means weak or mixed curves; inactive means no such curve, though single readings can be large or run the other way.", "data": [{"molecular_target": "Estrogen receptor (Homo sapiens) (UniProt P03372)", "sequence (P03372 whole entry, looked up)": "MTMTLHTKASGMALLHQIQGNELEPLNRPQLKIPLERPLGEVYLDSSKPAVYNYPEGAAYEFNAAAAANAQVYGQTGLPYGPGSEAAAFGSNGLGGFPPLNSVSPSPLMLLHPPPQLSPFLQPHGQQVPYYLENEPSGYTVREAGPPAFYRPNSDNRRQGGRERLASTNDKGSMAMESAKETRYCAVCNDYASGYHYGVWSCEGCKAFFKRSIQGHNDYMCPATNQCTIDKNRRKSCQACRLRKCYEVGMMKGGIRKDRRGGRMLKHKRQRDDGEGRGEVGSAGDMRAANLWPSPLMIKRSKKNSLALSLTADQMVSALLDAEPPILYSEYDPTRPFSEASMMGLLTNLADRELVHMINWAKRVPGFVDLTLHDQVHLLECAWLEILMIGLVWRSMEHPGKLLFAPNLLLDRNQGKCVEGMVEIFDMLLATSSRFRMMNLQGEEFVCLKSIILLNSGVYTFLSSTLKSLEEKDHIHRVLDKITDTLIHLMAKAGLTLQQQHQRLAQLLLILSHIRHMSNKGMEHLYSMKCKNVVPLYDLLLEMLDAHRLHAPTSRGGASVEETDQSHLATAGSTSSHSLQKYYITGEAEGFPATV", "test": "qHTS assay to identify small molecule antagonists of the estrogen receptor alpha (ER-alpha) signaling pathway using the BG1 cell line in the presence of 0.1 nM 17-beta-estradiol (AID 1259244); further: nearly all actives have a fitted effect of over 50% in size; further: potency means the concentration at half of the fitted maximal effect; on activity change, negative = inhibition: on the % scale 0 is the no-effect control and ±100 the full control effect", "conditions": "VM7Luc4E2 (BG1) ERE-luciferase, antagonist mode, 0.1 nM E2, 22 h; series mostly up to 92.4 µM; activity change, negative = inhibition: at the top concentration", "text": "National Center for Advancing Translational Sciences [NCATS]\nNIH Chemical Genomics Center [NCGC]\nU.S. Environmental Protection Agency [EPA]\nNational Institutes of Environmental Health Sciences [NIEHS]\nNational Toxicology Program [NTP]\nU.S. Food and Drug Administration [FDA]\nEstrogen receptor (ER), a member of the nuclear hormone receptor plays an important role in development, metabolic homeostasis and reproduction. Two subtypes of ER, ER-alpha and ER-beta, have similar expression patterns with some uniqueness in both types. Endocrine disrupting chemicals (EDCs) and their interactions with steroid hormone receptors like ER causes disruption of normal endocrine function. Therefore, it is important to understand the effect of environmental chemicals in ER signaling pathway. For identifying ER antagonists, VM7Luc4E2 cell line was used to screen against Tox21 compound libraries.\nVM7Luc4E2 cell line (provided by Denison MS, University of California) endogenously express full-length ER-alpha and is stably transfected with a plasmid containing four estrogen responsive elements (ERE) upstream of a luciferase reporter gene. The current screening for identification of ER-alpha inhibitors against Tox21 compound libraries used lower concentration (0.1 nM) of 17beta-Estradiol as a stimulator.\nTox21 Assay Protocol Summary:\nVM7Luc4E2 cells were cultured in phenol red free assay medium containing 10% charcoal stripped FBS for 5 days prior to the assay. The cells were dispensed at 4,000 cells/well in 4 uL of assay medium into white wall/solid-bottom 1536-well plates (Corning Life Sciences, Corning, NY) using a Multidrop Combi (ThermoFisher Scientific, Waltham, MA) dispenser. After the assay plates were incubated at 37C and 5% CO2 for 24 hr, 23 nL of compounds dissolved in DMSO, positive controls or DMSO only was transferred to the assay plates by a Pintool station (Kalypsys, San Diego, CA). The transfer of compounds was followed by the addition of 1 uL of 0.1 nM (final concentration) agonist (17beta-Estradiol)/assay medium using a Flying Reagent Dispenser (FRD, Aurora Discovery, San Diego, CA). The plates were incubated at 37C and 5% CO2 for 22 hr. For luciferase reporter gene assay, 4 uL of ONE-Glo reagent (Promega Corporation, Madison, WI) was added to each well using the FRD and after 30 min incubation at room temperature luminescence intensity was measured using ViewLux plate reader (PerkinElmer, Shelton, CT).", "values": [{"compound": "CCCCC(CC)COC(=O)COc1cc(Cl)c(Cl)cc1Cl", "note": "(stereo not given)", "activity change, negative = inhibition": "1.84%"}, {"compound": "COc1ccc(Nc2ccc(OC)cc2)cc1", "activity change, negative = inhibition": "26.8%"}, {"compound": "O=S(=O)(O)C(F)(F)F", "activity change, negative = inhibition": "-0.515%"}, {"compound": "NNS(=O)(=O)c1ccc(Oc2ccc(S(=O)(=O)NN)cc2)cc1", "activity change, negative = inhibition": "8.15%"}, {"compound": "C=Cc1ccccc1", "activity change, negative = inhibition": "23.9%"}, {"compound": "c1ccc(CN(CC2=NCCN2)c2ccccc2)cc1", "activity change, negative = inhibition": "0.459% [at 42.5 µM]"}, {"compound": "ICCc1ccccc1", "Potency": "67.2 µM (active)"}, {"compound": "Cc1c[nH]c(=S)[nH]c1=O", "activity change, negative = inhibition": "-25.1%"}, {"compound": "CCN(CC)CCOc1ccc(Cc2ccccc2)cc1", "activity change, negative = inhibition": "9.88% [at 42.5 µM]"}, {"compound": "CC(C)S", "activity change, negative = inhibition": "16.7%"}, {"compound": "O=c1[nH]c(=O)n([C@H]2C[C@H](O)[C@@H](CO)O2)cc1C(F)(F)F", "activity change, negative = inhibition": "-17.6% [at 42.5 µM]"}, {"compound": "CN(C)C(=O)NC1(c2ccccc2)CCN(CCC[C@]2(c3ccc(Cl)c(Cl)c3)CCCN(C(=O)c3ccccc3)C2)CC1", "activity change, negative = inhibition": "3.38% [at 19 µM]"}, {"compound": "CC(C)C(=O)OC/C=C/c1ccccc1", "activity change, negative = inhibition": "-9.1%"}, {"compound": "CCCNC(C)C(=O)Nc1c(C)csc1C(=O)OC", "note": "(stereo not given)", "activity change, negative = inhibition": "1.12% [at 42.5 µM]"}, {"compound": "CCN(CCCc1ccccc1)CCCc1ccccc1", "activity change, negative = inhibition": "0.916% [at 42.5 µM]"}, {"compound": "O=C(CC(=O)C(F)(F)F)c1ccccc1", "activity change, negative = inhibition": "33.6%"}, {"compound": "CCCOc1ccc2c(c1)CC[C@@H]1[C@@H]2CC[C@]2(C)C(OC)CC[C@@H]12", "note": "(stereo not given in full)", "activity change, negative = inhibition": "16.9% [at 42.5 µM]"}, {"compound": "CCCCCCCCOC(=O)CCCCCCCCC(=O)OCCCCCCCC", "activity change, negative = inhibition": "-0.447%"}, {"compound": "Nc1ccc(Oc2ccc(N)c(N)c2)cc1", "activity change, negative = inhibition": "-37.3%"}, {"compound": "CC(C)(C)c1ccc(OC(=O)c2ccccc2O)cc1", "activity change, negative = inhibition": "71%"}, {"compound": "CCCCN1C[C@H](O)[C@@H](O)[C@H](O)[C@H]1CO", "activity change, negative = inhibition": "-0.622% [at 42.5 µM]"}, {"compound": "CN(CCCN1c2ccccc2CCc2ccccc21)CC(=O)c1ccc(Cl)cc1", "activity change, negative = inhibition": "1.24% [at 42.5 µM]"}, {"compound": "NC(=O)NS(=O)(=O)c1ccc(Cl)cc1", "activity change, negative = inhibition": "1.05% [at 42.5 µM]"}, {"compound": "CC(CNC1CCCCC1)OC(=O)c1ccccc1", "note": "(stereo not given)", "activity change, negative = inhibition": "-4.99% [at 42.5 µM]"}, {"compound": "COC(=O)C(C)O", "note": "(stereo not given)", "activity change, negative = inhibition": "20%"}, {"compound": "CN1CCN(c2c(F)cc3c(=O)c(C(=O)O)cn(CCF)c3c2F)CC1", "activity change, negative = inhibition": "-3.08% [at 42.5 µM]"}, {"compound": "CO[C@@]1(NC(=O)CSCC#N)C(=O)N2C(C(=O)O)=C(CSc3nnnn3C)CS[C@@H]21", "activity change, negative = inhibition": "-11.8% [at 42.5 µM]"}, {"compound": "Cc1cc2c(s1)Nc1ccccc1N=C2N1CCN(C)CC1", "activity change, negative = inhibition": "-7.98% [at 42.5 µM]"}, {"compound": "C=CCc1cc(OC)c(O)c(C(=O)NCCO)c1", "activity change, negative = inhibition": "-12% [at 42.5 µM]"}, {"compound": "NCCCN1CCN(CCCN)CC1", "activity change, negative = inhibition": "-0.917%"}, {"compound": "CCCCC(=O)O[C@]1(C(=O)CO)[C@H](C)C[C@H]2[C@@H]3CCC4=CC(=O)C=C[C@]4(C)[C@@]3(F)[C@@H](O)C[C@@]21C", "activity change, negative = inhibition": "15.3% [at 42.5 µM]"}, {"compound": "CC(=O)N[C@@H](CC(C)C)C(=O)O", "activity change, negative = inhibition": "2.28% [at 42.5 µM]"}, {"compound": "CCC(=O)O[C@]1(C(=O)SCF)[C@H](C)C[C@H]2[C@@H]3C[C@H](F)C4=CC(=O)C=C[C@]4(C)[C@@]3(F)[C@@H](O)C[C@@]21C", "activity change, negative = inhibition": "26.1% [at 42.5 µM]"}, {"compound": "CN1CCN(N)CC1", "activity change, negative = inhibition": "7.65% [at 42.5 µM]"}, {"compound": "Cc1ncc(CO)c(CN)c1O", "activity change, negative = inhibition": "-1.89% [at 42.5 µM]"}, {"compound": "CCOC(=O)NCCC[Si](OCC)(OCC)OCC", "activity change, negative = inhibition": "2.97%"}, {"compound": "CN1CCN(c2c(F)cc3c(=O)c(C(=O)O)cn4c3c2SCC4)CC1", "activity change, negative = inhibition": "1.78% [at 42.5 µM]"}, {"compound": "Clc1cccc(-c2cc(Cl)cc(Cl)c2)c1", "activity change, negative = inhibition": "7.08%"}, {"compound": "O=C1N(c2ccccc2)c2ccccc2C1(Cc1ccncc1)Cc1ccncc1", "activity change, negative = inhibition": "-4.24% [at 42.5 µM]"}, {"compound": "CN1CCN(C2=Nc3ccccc3Oc3ccc(Cl)cc32)CC1", "activity change, negative = inhibition": "-17.5% [at 42.5 µM]"}]}]}
